This is a sample that favours compounds with a hit; in the whole collection about 7.3% have one here.
HCV inhibitor: blocks hepatitis C virus; Huh7.5.1 HCVcc-Cre infection, luciferase reporter, 44 h; Potency, µM (titrated, usually from 41.8 µM), for inactives: top-dose activity change, negative = inhibition, usual class: inhibitors; hit rate 3.4% among 340,000; active means well fitted inhibition curve with a large enough effect; inconclusive means small, poorly fitted or top-dose-only effect, or another doubt; inactive means no such curve, though single readings can be large or run the other way; further: potency means the concentration at half of the fitted maximal effect
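Infectious HCVcc-Cre (~0.5 moi) was added to cells just after compound, with cells seeded 4 h earlier at 1,000 per well. Luciferase activity after 44 h culture reported infection; substrate was incubated 15 min at room temperature before reading.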
Vaccinia Venus: vaccinia inhibition (Venus reporter) | Vaccinia virus Venus reporter expression, fluorescence | Potency, µM (series often up to 36.5 µM), for inactives: at the top dose activity change, negative = inhibition, usual class: inhibitors | hit rate 0.46% among 330,000 | AID 720580; calls by dose curve; tested in A549 cells; further: potency means the concentration at half of the fitted maximal effect; nearly all actives have a fitted effect of over 30% in size
FMDV inh: foot and mouth disease virus antiviral activity; FMDV antiviral cell-based qHTS; Potency, µM (top dose mostly 57.9 µM), without a hit: at the highest dose activity change, negative = inhibition, most hits filed as inhibitors; AID 1159524; hit rate 1.2% among 410,000; calls by dose curve; tested in HEK293T cells; further: read-out not given here; potency means the concentration at half of the fitted maximal effect; nearly all actives have a fitted effect of over 45% in size
HCMV inh: human cytomegalovirus inhibition; HFF cells, HCMV-luciferase reporter, 72 h; stronger effect = lower value; activity change, negative = inhibition, % at 57.5 µM; hit rate 4.5% among 410,000; AID 1259415; in the data active means activity change below about -60%; inconclusive means no clear call, values can overlap the other calls; inactive means above about -39%
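HFF cells seeded 16 h at 37C, treated with compounds, infected with luciferase-reporter HCMV at MOI 1 PFU/cell; luciferase read at 72 h post infection, normalized to buffer-only and Salinomycin controls.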
Vaccinia mCherry: inhibitors of vaccinia virus infection (mCherry reporter signal); Potency, µM (top dose mostly 36.5 µM), for inactives: at the highest dose activity change, negative = inhibition, usual class: inhibitors; Vaccinia virus mCherry reporter infection, fluorescence; AID 720579; hit rate 0.63% among 310,000; calls by dose curve; tested in A549 cells; further: potency means the concentration at half of the fitted maximal effect; nearly all actives have a fitted effect of over 35% in size
* marks the source's active call; other numbers are inactive results; i = inactive; ? = inconclusive; · = no result given; ! = not confirmed by another sample; [ ] = dose if it differs, or a comment. On the % scale 0 is the no-effect control and ±100 the full control effect.

SMILES	HCV inhibitor	Vaccinia Venus	FMDV inh	HCMV inh	Vaccinia mCherry
COc1ccccc1-c1cc2c(c(OC)c1)OCCN(CCC(C)c1ccc(C)o1)C2 (configuration not stated)	·	3.3%	-11.0%	·	i
COc1ccc(C2=NC3(CCCCCC3)N(CC(=O)Nc3cccc(Cl)c3)C2=O)cc1	·	-21.8%	?	-90.6*	-25.7%
O=C1c2ccccc2CCCC12N=NCC2c1cccc2ccccc12 (configuration not stated)	2.82µM*	·	?	-12.3	·
Cn1c(N)c(C(=O)COC(=O)c2ccccc2C(=O)c2ccccc2)c(=O)n(C)c1=O	8.6%	·	1.8%	0.0	·
COc1cc(-c2nc(C)cnc2C)cc2c1OCCN(C(=O)Cn1nc(-c3ccccc3)c3ccccc3c1=O)C2	·	6.3%	2.6%	·	-5.2%
CCNC(=O)c1nn(-c2ccccc2C)nc1CO	·	-3.2%	-6.8%	47.2	-8.8%
Cc1cccc(C(=O)NC(=S)NCc2ccccc2)c1	-10.5%	-12.0%	29.9%	?	i
CC(C)(C)OC(=O)N1CCC(c2c(C(=O)Nc3ccc4c(c3)OCCO4)cnn2-c2ccc(F)cc2F)CC1	·	-8.6%	?	0.0	-11.2%
N#Cc1ccc(-c2cccs2)nc1SCc1ccc(Cl)cc1Cl	·	-6.9%	-11.1%	6.8	-8.1%
Cc1csc(NCC(=O)c2c(C)[nH]c3ccccc23)n1	·	-22.3%	·	·	-19.1%
O=C(c1ccncc1)N1CCC2(CCCN(c3ccncc3)C2)CC1	·	·	-5.3%	·	·
CCN(c1ccccc1)S(=O)(=O)c1ccc(OC)c(NC(=O)Cc2ccccc2OC)c1	10µM*	·	-0.5%	-16.9	·
COc1cccc(NC(=O)CSc2nc3c([nH]c4ccccc43)c(=O)n2-c2cccc(Cl)c2)c1	·	-6.3%[7.34 µM]	-21.0%	-73.6*	-3.0%[7.34 µM]
O=C(Nc1cccc(C(=O)N2CCN(c3cccc(Cl)c3)CC2)c1)c1ccccc1	14.1µM*	·	-10.4%	-36.2	·
O=c1[nH]c(-c2ccccc2)cn1C1CCN(Cc2ccc(-c3nc4ccc(Br)cc4nc3-c3ccccc3)cc2)CC1	·	·	·	-4.7	·
NS(=O)(=O)c1ccc(S(=O)(=O)N2CCN(c3nc(-c4cccs4)nc4ccccc34)CC2)cc1	·	-12.5%	·	·	-10.8%
COc1ccc(CCNC(=O)[C@H](C)N2C(=O)N3CCc4c([nH]c5ccccc45)[C@@]3(C)C2=O)cc1	4.47µM*	-24.5%	?	17.7	-4.4%
CC1(C)CC(=O)C=C(c2ccccc2F)C1=O	·	·	·	-10.3	·
O=C([C@@H]1C[C@@H](Sc2nc3ccccc3[nH]2)CN1Cc1c(F)cccc1F)N1CCOCC1	·	-13.2%	-14.1%	·	-3.9%
O=C(CC(=O)Nc1cccc(F)c1)Nc1cccc(F)c1	4.5%	-6.9%	67.2%	52.1	i
CCc1nc2ccc(C(=O)NCCCN3CCN(c4ccccc4F)CC3)cc2nc1CC	4.47µM*	-19.5%	0.0%	22.7	-3.3%
CCC(Sc1nnc(C)n2c1cc1occc12)C(=O)Nc1ccccc1F (configuration not stated)	·	-9.6%	0.0%	-31.3	-6.3%
CC(C)CCNC(=O)c1cn(C)c2ccc(S(=O)(=O)N3CCOCC3)cc2c1=O	·	-25.5%	-3.3%	2.7	i
Cc1ccccc1-c1nc(-c2ccc(NC(=O)c3ccc4c(c3)OCO4)cc2)no1	?	·	11.4%	-78.6*	·
O=C1NC(=O)N(CCc2ccc(F)cc2)C(=O)/C1=C\C=C\c1ccccc1	3.98µM*	4.6%	10µM*	-32.8	-7.9%
SMILES	HCV inhibitor	Vaccinia Venus	FMDV inh	HCMV inh	Vaccinia mCherry
Cc1nn(CCC(=O)NCc2ccc(N(C)C)cc2)c(=O)c2nn(-c3ccccc3)c(C)c12	-8.9%	-5.5%	-16.6%	-62.7*!	-12.3%
CNc1nc(-c2ccccc2)c(-c2ccccc2)s1	·	-7.8%	·	·	i
Cc1nc2nc(SCC(=O)NCCc3ccc(Cl)cc3)nn2c(C)c1Cc1ccccc1	·	2.8%	-3.3%	-19.1	-2.7%
COc1cccc(N2CCN(C(=O)c3ccc4c(Cl)c5c(nc4c3)CCCC5)CC2)c1	·	7.1%	?	-75.5*	1.6%
COc1ccccc1CNC(=O)[C@H](C)N1C(=O)N2CCc3c([nH]c4ccccc34)[C@@]2(C)C1=O	?	-17.8%	?	-32.3	-20.8%
CCN1CCN(CCNC(=O)CCCn2nc(C)c3c(C)n(-c4ccc(C)cc4)nc3c2=O)CC1	-12.5%	?	-1.5%	-66.6*	?
CCCN1Cc2cccc(C(=O)Nc3ccc(C(C)=O)cc3)c2C1=O	·	-13.1%	-1.8%	-5.2	-3.3%
CN1CCN(C(=O)c2ccc3c(=O)n(Cc4ccc5c(c4)OCO5)c(=S)[nH]c3c2)CC1	·	-9.5%	·	·	-17.2%
CCC(=O)N1CCc2cc(Br)cc(S(=O)(=O)CCC(=O)NCCc3cccc(C)c3)c21	·	-6.0%	-1.4%	17.7	-4.6%

Screening results deposited in PubChem BioAssay by National Center for Advancing Translational Sciences (NCATS).
